Each structure is given as a SMILES string.

Consider 27 compounds from the supplement of paper PMC13380429.

Assay [1] deals with Vero E6 infected with SARS-CoV-2. Briefly: morphology score (similarity to uninfected cells); higher = more like uninfected cells. The note with it: 24 h.
Assay [2] has the same test system. Briefly: SARS-CoV-2 infection rate relative to infected DMSO; higher = more infection, active = 60 or less. The following applies: 24 h.

For `Cc1nc[nH]c1CCN` [4-methylhistamine] (10 µM), the morphology score in assay [1] amounted to 0.105. In assay [2], the SARS-CoV-2 infection rate was 99.5% (inactive).

Turning to `COC(=O)[C@H](CC(C)C)NC(=O)c1ccc(NC[C@@H](N)CS)cc1-c1cccc2ccccc12` (10 µM), the morphology score in assay [1] is -0.445. Further, the SARS-CoV-2 infection rate in assay [2] was 115% (inactive).

On to `C[C@@H]1CN(c2c(F)c(N)c3c(=O)c(C(=O)O)cn(C4CC4)c3c2F)C[C@H](C)N1` [sparfloxacin] (10 µM), for which the morphology score in assay [1] is -0.0335. Also, in assay [2], the SARS-CoV-2 infection rate is 115% (inactive).

As for `C[C@H]1O[C@@H](Oc2c(-c3cc(O)c(O)c(O)c3)oc3cc(O)cc(O)c3c2=O)[C@@H](O)[C@@H](O)[C@@H]1O` [myricitrin] (10 µM), in assay [1], the morphology score came to 0.147. The SARS-CoV-2 infection rate in assay [2] was 103% (inactive).

In the case of `CC(C)=CCC[C@](C)(O)[C@@H]1CC=C(C)CC1` [levomenol] (10 µM), the morphology score in assay [1] was -0.0548. Further, in assay [2], the SARS-CoV-2 infection rate is 104% (inactive).

In assay [1], `CC1(C)OC[C@H](NC(=O)Nc2ccc(Br)cc2Br)[C@H](c2ccccc2)O1` (10 µM) registered a morphology score of -0.142. For the same compound, the SARS-CoV-2 infection rate in assay [2] is 112% (inactive).

`COC(=O)[C@H](Cc1ccccc1)NC(=O)[C@@H](N)CC(=O)O` [aspartame] (10 µM) yielded a morphology score in assay [1] of 0.172. The SARS-CoV-2 infection rate in assay [2] is 106% (inactive).

Turning to `CCOP(=S)(OCC)Oc1nc(Cl)c(Cl)cc1Cl` [chlorpyrifos] (10 µM), the morphology score in assay [1] is -0.24. Also, the SARS-CoV-2 infection rate in assay [2] was 112% (inactive).

The compound `CC(=O)N1CCC(NC(=O)c2ccc(F)cc2)CC1` (10 µM) had a morphology score in assay [1] of 0.0529. Besides, the SARS-CoV-2 infection rate in assay [2] was 110% (inactive).

Compound `CO[C@H]1/C=C/O[C@@]2(C)Oc3c(C)c(O)c4c(O)c(c(/C=N/N5CCN(C6CCCC6)CC5)c(O)c4c3C2=O)NC(=O)/C(C)=C\C=C\[C@H](C)[C@H](O)[C@@H](C)[C@@H](O)[C@@H](C)[C@H](OC(C)=O)[C@@H]1C` [rifapentine] (10 µM) gave a morphology score in assay [1] of 0.192. Besides, the SARS-CoV-2 infection rate in assay [2] is 107% (inactive).

For the compound `CCN1CCN(Cc2ccc(Nc3ncc(F)c(-c4cc(F)c5nc(C)n(C(C)C)c5c4)n3)nc2)CC1` [abemaciclib] (10 µM), in assay [1], the morphology score stood at 0.0416. In assay [2], the SARS-CoV-2 infection rate was 107% (inactive).

Turning to `O=C(Nc1ccc(S(=O)(=O)Nc2nccs2)cc1)C(c1ccccc1)c1ccccc1` (10 µM), the morphology score in assay [1] was -0.0899. In addition, the SARS-CoV-2 infection rate in assay [2] is 105% (inactive).

On to `CC(C)(O)CNc1nc(Nc2ccnc(C(F)(F)F)c2)nc(-c2cccc(C(F)(F)F)n2)n1` [enasidenib] (10 µM), for which the morphology score in assay [1] came out at 0.237. Further, the SARS-CoV-2 infection rate in assay [2] is 100% (inactive).

For `CCOc1ccc(Cc2cc([C@@H]3O[C@H](SC)[C@@H](O)[C@H](O)[C@H]3O)ccc2Cl)cc1` [sotagliflozin] (10 µM), in assay [1], the morphology score was -0.0387. Also, in assay [2], the SARS-CoV-2 infection rate is 114% (inactive).

In assay [1], `CS(=O)(=O)c1ccc(Oc2cc(F)cc(C#N)c2)c2c1[C@H](O)C(F)(F)C2` (10 µM) gave a morphology score of 0.0223. Also, the SARS-CoV-2 infection rate in assay [2] is 99% (inactive).

As for `NCCC(=O)N[C@@H](Cc1c[nH]cn1)C(=O)O` [carnosine] (0.833333 µM), the morphology score in assay [1] turned out to be 0.0964. In addition, the SARS-CoV-2 infection rate in assay [2] is 99% (inactive).

Take `CSc1cc2c(cc1C(F)(F)F)N(C(=O)Nc1cccnc1)CC2` (10 µM): the morphology score in assay [1] is -0.166. Also, the SARS-CoV-2 infection rate in assay [2] is 112% (inactive).

`Cc1cccc(C(=O)NCN2CCN(c3ccccc3C#N)CC2)c1` (10 µM): the morphology score in assay [1] came out at 0.161. The SARS-CoV-2 infection rate in assay [2] is 102% (inactive).

Turning to `CCN(CC)CCCC(C)Nc1c2ccc(Cl)cc2nc2ccc(OC)cc12` (centres undefined) [mepacrine] (0.833333 µM), the morphology score in assay [1] stood at 0.481. The SARS-CoV-2 infection rate in assay [2] is 55.5% (active).

Compound `CC[C@H](C)C(=O)O[C@H]1C[C@@H](C)C=C2C=C[C@H](C)[C@H](CC[C@@H]3C[C@@H](O)CC(=O)O3)[C@H]21` [lovastatin] (10 µM) returned a morphology score in assay [1] of 0.0359. Also, the SARS-CoV-2 infection rate in assay [2] is 110% (inactive).

Take `O=c1ccc2cc(O[C@@H]3O[C@H](CO)[C@@H](O)[C@H](O)[C@H]3O)c(O)cc2o1` [esculin] (10 µM): in assay [1], the morphology score was 0.15. In addition, in assay [2], the SARS-CoV-2 infection rate is 111% (inactive).

In assay [1], `CCCc1c(OCCCCc2nnn[nH]2)ccc(C(C)=O)c1O` [tomelukast] (10 µM) came in with a morphology score of -0.0661. In addition, the SARS-CoV-2 infection rate in assay [2] is 110% (inactive).

Turning to `CCCc1nc(C)c2c(=O)nc(-c3cc(S(=O)(=O)N4CCN(CC)CC4)ccc3OCC)[nH]n12` [vardenafil] (10 µM), the morphology score in assay [1] was 0.227. In addition, the SARS-CoV-2 infection rate in assay [2] was 97.5% (inactive).

Take `Cc1cc(C)c(S(=O)(=O)Nc2ccccc2C(F)(F)F)c(C)c1` (10 µM): the morphology score in assay [1] was -0.0872. Further, the SARS-CoV-2 infection rate in assay [2] is 113% (inactive).

Take `N#Cc1ncccn1` [2-cyanopyrimidine] (10 µM): in assay [1], the morphology score was determined as 0.0613. In addition, in assay [2], the SARS-CoV-2 infection rate was 108% (inactive).

In assay [1], `O=C(Nc1ccc(Br)cc1)c1cc(Br)cc(Br)c1O` [tribomsalan] (10 µM) gave a morphology score of 0.043. For the same compound, in assay [2], the SARS-CoV-2 infection rate is 106% (inactive).

Take `CS(=O)(=O)Nc1ccc(-c2coc3cc(OCc4cccc(C(=O)O)c4)ccc3c2=O)cc1` (10 µM): the morphology score in assay [1] is 0.0543. Moreover, in assay [2], the SARS-CoV-2 infection rate is 97% (inactive).
